In the first experiment the target is PAS domain-containing serine/threonine-protein kinase (Homo sapiens) (UniProt Q96RG2). The note with it: at 10 µM.
PAS domain-containing serine/threonine-protein kinase (Homo sapiens), sequence (Q96RG2 whole entry, the tested form may be a part): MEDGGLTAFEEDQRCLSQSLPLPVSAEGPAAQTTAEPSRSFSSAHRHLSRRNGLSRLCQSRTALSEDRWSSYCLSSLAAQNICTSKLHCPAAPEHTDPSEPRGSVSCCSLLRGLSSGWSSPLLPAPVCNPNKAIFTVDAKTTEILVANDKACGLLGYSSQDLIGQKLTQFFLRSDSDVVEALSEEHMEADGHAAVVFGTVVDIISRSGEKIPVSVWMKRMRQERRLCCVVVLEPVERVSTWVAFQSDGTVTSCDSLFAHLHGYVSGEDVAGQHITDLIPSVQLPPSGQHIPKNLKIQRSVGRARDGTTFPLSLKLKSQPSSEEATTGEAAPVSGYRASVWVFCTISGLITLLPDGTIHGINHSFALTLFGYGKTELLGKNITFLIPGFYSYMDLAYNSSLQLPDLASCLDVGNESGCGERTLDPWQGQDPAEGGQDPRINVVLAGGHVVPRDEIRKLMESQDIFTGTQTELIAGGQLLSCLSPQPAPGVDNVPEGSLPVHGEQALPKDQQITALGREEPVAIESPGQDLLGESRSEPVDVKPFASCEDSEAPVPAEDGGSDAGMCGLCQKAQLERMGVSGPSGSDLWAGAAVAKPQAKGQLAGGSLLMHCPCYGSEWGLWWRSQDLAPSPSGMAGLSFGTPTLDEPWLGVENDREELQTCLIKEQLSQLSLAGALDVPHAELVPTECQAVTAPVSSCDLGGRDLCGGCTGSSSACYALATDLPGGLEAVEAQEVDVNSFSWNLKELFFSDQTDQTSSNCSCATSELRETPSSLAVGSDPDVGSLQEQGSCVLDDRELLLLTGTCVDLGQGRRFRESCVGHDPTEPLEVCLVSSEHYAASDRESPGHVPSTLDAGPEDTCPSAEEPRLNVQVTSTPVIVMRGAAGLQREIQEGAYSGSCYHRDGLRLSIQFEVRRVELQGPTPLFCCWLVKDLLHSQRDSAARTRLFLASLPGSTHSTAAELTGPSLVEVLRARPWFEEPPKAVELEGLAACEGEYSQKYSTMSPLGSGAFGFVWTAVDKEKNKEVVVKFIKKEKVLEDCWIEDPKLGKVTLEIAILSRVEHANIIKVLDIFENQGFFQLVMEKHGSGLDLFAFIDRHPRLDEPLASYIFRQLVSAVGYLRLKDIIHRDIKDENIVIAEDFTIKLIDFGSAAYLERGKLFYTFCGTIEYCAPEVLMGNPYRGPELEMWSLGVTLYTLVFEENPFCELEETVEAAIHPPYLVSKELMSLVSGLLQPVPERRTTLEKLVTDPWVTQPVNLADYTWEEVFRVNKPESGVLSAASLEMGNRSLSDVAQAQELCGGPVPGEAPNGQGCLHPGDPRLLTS
Activated CDC42 kinase 1 (Homo sapiens), sequence (Q07912 whole entry, looked up): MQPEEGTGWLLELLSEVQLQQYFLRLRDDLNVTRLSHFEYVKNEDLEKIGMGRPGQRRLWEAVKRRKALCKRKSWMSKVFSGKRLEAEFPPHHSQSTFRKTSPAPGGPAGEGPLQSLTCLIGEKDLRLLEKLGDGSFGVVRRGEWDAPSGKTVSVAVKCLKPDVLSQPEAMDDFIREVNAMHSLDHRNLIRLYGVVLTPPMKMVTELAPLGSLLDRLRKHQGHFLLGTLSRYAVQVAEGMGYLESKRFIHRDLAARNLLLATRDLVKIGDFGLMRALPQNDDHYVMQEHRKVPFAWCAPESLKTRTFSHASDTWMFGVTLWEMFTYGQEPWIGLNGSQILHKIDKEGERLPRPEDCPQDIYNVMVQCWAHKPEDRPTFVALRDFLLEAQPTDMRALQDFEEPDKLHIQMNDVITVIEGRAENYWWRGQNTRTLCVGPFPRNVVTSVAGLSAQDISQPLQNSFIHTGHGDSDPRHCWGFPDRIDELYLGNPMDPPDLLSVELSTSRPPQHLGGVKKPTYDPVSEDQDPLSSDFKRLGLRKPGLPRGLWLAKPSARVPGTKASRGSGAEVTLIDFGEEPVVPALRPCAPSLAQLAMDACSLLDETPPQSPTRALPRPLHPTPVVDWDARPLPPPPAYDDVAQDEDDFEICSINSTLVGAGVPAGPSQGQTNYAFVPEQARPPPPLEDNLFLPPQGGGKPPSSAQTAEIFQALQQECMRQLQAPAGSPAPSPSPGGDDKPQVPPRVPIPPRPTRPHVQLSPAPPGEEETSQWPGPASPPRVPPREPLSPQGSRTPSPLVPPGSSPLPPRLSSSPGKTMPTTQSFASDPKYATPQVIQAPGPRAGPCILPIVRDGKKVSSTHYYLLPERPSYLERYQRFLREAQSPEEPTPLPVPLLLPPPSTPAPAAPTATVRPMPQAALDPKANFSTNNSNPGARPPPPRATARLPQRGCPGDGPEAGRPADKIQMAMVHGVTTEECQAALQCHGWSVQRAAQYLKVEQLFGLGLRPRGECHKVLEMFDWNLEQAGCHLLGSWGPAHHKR
Take `Nc1ncnc2c1cnn2-c1ccccc1`: the residual activity was 92%.
In turn, `O=c1cc(N2CCNCC2)oc2c(-c3ccccc3)cccc12` gave a residual activity of 51%.
The same measure, in the same setting: to `O=C(O)/C=C/c1cc(Br)c(Br)c(Br)c1Br` belongs 6%.

Another experiment concerns the target Activated CDC42 kinase 1 (Homo sapiens) (UniProt Q07912). As to conditions: at 1 µM.
`COc1cc2ncnc(Nc3cccc(Cl)c3)c2cc1OC` came in with a residual activity of 34%.
As to `N#Cc1c(NC(=O)c2cccc3ccccc23)sc2c1CCCC2`, the residual activity worked out at 85%.
Still for that read-out and setting: next, `O=C1Cc2c([nH]c3ccc(Br)cc23)-c2ccccc2N1`: 24%; `Cn1c2ccccc2c2c3c(c4c5ccccc5n(CCC#N)c4c21)CNC3=O`: 3%; `O=C1NC(=O)C(c2cn(CCCO)c3ncccc23)=C1c1cnccn1`: 82%.
The same measure, in the same setting: next, `O=C(c1ccccc1)c1ccc(N2CCOCC2)cc1O`: 94%; `CC(C)(C)n1nc(Cc2cccc3ccccc23)c2c(N)ncnc21`: 6%.
Still for that read-out and setting: to `Oc1cccc(-c2nc(N3CCOCC3)c3oc4ncccc4c3n2)c1` belongs 78%; to `O=C1Cc2c([nH]c3ccc([N+](=O)[O-])cc23)-c2ccccc2N1`, 44%; to `O=c1cc(N2CCOCC2)oc2c1ccc1ccccc12`, 90%.
Consider `O=C1Nc2ccccc2/C1=C\c1c(Cl)[nH]c2ccccc12`, for which the residual activity worked out at 84%.
For the compound `Nc1ncnc2c1c(-c1ccc(Oc3ccccc3)cc1)cn2C1CCCC1`, the residual activity was 4%.
Still for that read-out and setting: next, `COc1cc2nccc(Oc3ccc(NC(=O)Nc4cc(C)on4)c(Cl)c3)c2cc1OC`: 20%; `Cn1sc(=O)n(Cc2ccccc2)c1=O`: 77%.
Still for that read-out and setting: to `CCCC(=O)Oc1ccc2[nH]c(C(=O)c3cc4ccccc4[nH]3)cc2c1` belongs 72%.
Still for that read-out and setting: to `O=C1NC(=O)c2c1c1c3ccccc3[nH]c1n1cncc21` belongs 38%; to `Nc1ncnc2[nH]nc(Nc3ccc(F)cc3)c12`, 60%.
Consider `O=C1NC(=O)C(c2c[nH]c3ccccc23)=C1c1c[nH]c2ccccc12`, for which the residual activity was found to be 73%.
As for `Nc1n[nH]c2nc3ccccc3nc12`, the residual activity worked out at 68%.
For the compound `NC(=O)Nc1sc(-c2ccc(F)cc2)cc1C(N)=O`, the residual activity came to 10%.
Compound `O=C(NC(NC(=S)Nc1ccc(F)c([N+](=O)[O-])c1)C(Cl)(Cl)Cl)C(c1ccccc1)c1ccccc1` (stereo not drawn) had a residual activity of 100%.
In turn, `O=C1Nc2ccc(Cl)cc2/C1=C/c1cc(Cl)c(O)c(Cl)c1` showed a residual activity of 48%.
Same read-out and setting: to `COc1ccc(Cl)cc1NC(=O)Nc1cc(C)nc2ccccc12` belongs 90%.
On the same count and under the same terms, to `COc1ccc2c(c1)c(C1=C(c3c[nH]c4ccccc34)C(=O)NC1=O)cn2CCCN(C)C` belongs 65%.
In turn, `Nc1ncnc2c1cnn2-c1ccccc1` returned a residual activity of 91%.
Same read-out and setting: next, `O=C(c1cc2cc(O)ccc2[nH]1)c1cc2cc(O)ccc2[nH]1`: 64%; `COc1cc2nccc(Oc3ccc(NC(=S)NC(=O)c4ccccc4C)cc3)c2cc1OC`: 24%.
On the same count and under the same terms, to `O=c1cc(N2CCNCC2)oc2c(-c3ccccc3)cccc12` belongs 88%; to `CC(C)c1nn(-c2c(Cl)cccc2Cl)c2nc(Cc3ccc(OCCO)cc3)[nH]c(=O)c12`, 63%; to `O=C(O)/C=C/c1cc(Br)c(Br)c(Br)c1Br`, 79%.

The record behind these values is ChEMBL document CHEMBL2218924, “A broad activity screen in support of a chemogenomic map for kinase signalling research and drug discovery” (Biochem J, 2013).
